BoNT-F LC inh = BoNT F light chain protease inhibition; inhibition, % at 10 µM; hit rate 0.22% among 360,000; Multiplex microsphere protease cleavage assay, flow cytometry; AID 588497; in the data active = inhibition above about 35%, passing the limit was not always enough; inconclusive = no clear call, values can overlap the other calls; also: plate controls were buffer without enzyme for full effect and enzyme alone for no effect
BoNT A protease = inhibitors of Botulinum neurotoxin A light chain protease. AID 588499. multiplex microsphere protease substrate cleavage, flow cytometry. hit rate 0.17% among 360,000. inhibition, % at 10 µM; also: plate controls were buffer without enzyme for full effect and enzyme alone for no effect
SARS 3CLpro inh = SARS-CoV 3CLpro protease inhibition; P0C6X7; recombinant SARS-CoV 3CLpro, quenched FRET peptide cleavage; inhibition, % at 6 µM; hit rate 0.14% among 290,000; AID 1706; in the data active = inhibition above about 12%
Anthrax LF prot = inhibitors of Bacillus anthracis lethal factor protease | hit rate 0.12% among 360,000 | inhibition, % at 10 µM | P15917 | multiplex microsphere protease cleavage assay, LF; also: plate controls were buffer without enzyme for full effect and enzyme alone for no effect
Target sequence (P15917 whole entry, looked up): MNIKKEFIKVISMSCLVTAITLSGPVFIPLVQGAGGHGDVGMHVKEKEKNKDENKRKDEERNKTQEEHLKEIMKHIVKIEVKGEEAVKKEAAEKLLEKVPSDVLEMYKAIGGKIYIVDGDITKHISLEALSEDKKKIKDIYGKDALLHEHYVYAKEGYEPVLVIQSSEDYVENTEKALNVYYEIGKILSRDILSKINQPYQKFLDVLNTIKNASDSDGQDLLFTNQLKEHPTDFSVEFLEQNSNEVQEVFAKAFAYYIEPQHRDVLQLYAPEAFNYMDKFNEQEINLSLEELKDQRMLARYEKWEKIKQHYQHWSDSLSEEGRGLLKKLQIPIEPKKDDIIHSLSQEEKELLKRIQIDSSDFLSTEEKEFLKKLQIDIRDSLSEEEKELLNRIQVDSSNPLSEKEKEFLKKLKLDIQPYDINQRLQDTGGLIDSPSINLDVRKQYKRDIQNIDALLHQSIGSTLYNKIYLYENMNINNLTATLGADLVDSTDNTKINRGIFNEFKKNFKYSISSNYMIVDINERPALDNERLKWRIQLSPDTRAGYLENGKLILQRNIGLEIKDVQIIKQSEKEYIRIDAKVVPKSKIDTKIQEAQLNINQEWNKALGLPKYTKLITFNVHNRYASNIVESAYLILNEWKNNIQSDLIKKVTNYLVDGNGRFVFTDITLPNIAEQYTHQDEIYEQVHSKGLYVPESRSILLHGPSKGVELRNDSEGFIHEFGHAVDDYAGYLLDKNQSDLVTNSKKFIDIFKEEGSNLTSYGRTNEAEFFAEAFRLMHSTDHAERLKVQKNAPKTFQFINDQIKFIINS
CCHFV vOTU inh = CCHFV vOTU protease inhibition; Pep-AMC fluorescence; inhibition, % at 11.5 µM; hit rate 0.55% among 370,000; in the data active = inhibition above about 30%; also: 0% = vehicle wells with enzyme and 100% = no enzyme wells
Bead autofluor = counter-screen for toxin protease inhibitors: compound fluorescence. hit rate 3.1% among 360,000. fluorescence intensity (test concentration not listed). AID 624483. compound autofluorescence counterscreen, microsphere flow cytometry; hits give high values; in the data active = fluorescence intensity above about 16000; inconclusive = no clear call, values can overlap the other calls
An asterisk follows results filed as active; ? = inconclusive; / = not tested or not shown. The list is not random: actives were taken first. Their share in the collection is about 3.9%. Rule as the data show it, unless noted: active = inhibition above about 30%; inconclusive = no clear call, values can overlap the other calls; inactive = below that.

SMILES	BoNT-F LC inh	BoNT A protease	SARS 3CLpro inh	Anthrax LF prot	CCHFV vOTU inh	Bead autofluor
N#CC1=C(SCC(=O)NC23CC4CC(CC(C4)C2)C3)NC(=O)C(C#N)C12CCCCC2 (stereo not given)	0	0	-3	1	16	9067
Cc1cc(C(=O)CSc2nnc(-c3ccccc3)n2C)c(C)n1C	-3	0	3	-13	3	22200*
Cc1cc(C)c(C(=O)COC(=O)[C@H](C)Nc2ccc(C(F)(F)F)cc2[N+](=O)[O-])c(C)c1	2	1	1	-1	-4	21371*
CCOc1ccc(-n2c(C)nnc2SCC(=O)N(CC)CC)cc1	-1	1	7	-1	4	19915*
CCOC(=O)Nc1cccc(OCC(=O)Nc2ccccc2OCC)c1	-2	-1	4	-3	0	22734*
CC1=CCC[C@H]2[C@H](C1)C(=O)C[C@@H](C)[C@]2(C)CC/C(=C/CO)CO	1	0	/	-2	0	5351
COc1cccc(NC(=S)NCc2ccc3c(c2)cc(C)n3C)c1	-121	54*	4	-84	0	2002
COc1ccc(OCCSc2nnc(CCNC(=O)c3ccc(Cl)c(Cl)c3)n2C)cc1	1	3	-9	-11	2	20984*
CC(=O)Nc1ccc(C(CCCc2ccccc2)C2=CCCCC2)cc1 (stereo not given)	/	/	/	/	13	/
O=c1oc2ccccc2cc1-c1nc2ccccc2o1	0	0	5	0	-309	8144
COCCNC(=O)CSc1nc2cc(OC)c(OC)cc2c(=O)n1Cc1ccco1	18	?	-12	-2	6	16515*
CCOc1ccc(C(=O)Nc2ccc3c(c2)OCCO3)cc1OC	-3	-1	6	-1	-10	10642
CCOc1ccc(OCCC(=O)N2CCc3cc(OC)c(OC)cc3C2)cc1	6	5	-1	-9	8	3738
O=C(NCc1cccnc1)c1cccnc1-c1nc2ccccc2s1	1	1	1	1	0	22730*
CC1CCN(C(=O)CN2C(=O)NC3(CCCCCC3)C2=O)CC1	-4	-4	/	-6	2	8182
C=CCNC(=O)COc1ccc(Br)cc1Cl	6	4	6	-10	-6	20768*
O=C(CSc1nc2ccccc2s1)NC(=O)NCc1ccco1	0	0	7	-10	8	22313*
CCOC(=O)N1CCN(C(=O)CSCC(=O)Nc2nc(-c3ccccc3)cs2)CC1	-2	0	-1	-1	-7	23127*
Cc1ccc(-c2cc(C(=O)NN=Cc3cccc(Oc4ccccc4)c3)[nH]n2)cc1C	/	/	/	/	7	/
CCOC(=O)c1cccc(NC(=O)CSc2nc3ccccc3c(=O)n2CCOC)c1	-1	?	-2	-2	-6	22521*
Cc1ccc(S(=O)(=O)N2CC3(C)CN(S(=O)(=O)c4ccc(C)cc4)CC(C)(C2)C3=O)cc1	3	3	3	-3	6	22149*
COc1ccc(NS(=O)(=O)c2ccc(C(=O)N3CCN(c4ccc(F)cc4)CC3)cc2)cc1	2	0	/	-12	9	3810
O=C(COC(=O)CNC(=O)C1CCCCC1)Nc1ccc(Cl)cn1	-5	-5	2	0	-4	21353*
CCOC(=O)C1CCCN(C2CC(=O)N(c3cccc(C(F)(F)F)c3)C2=O)C1 (stereo not given)	-5	?	4	-3	-1	23785*
Cc1cccc(C)c1OCC(O)CNC(C)(C)C (stereo not given)	2	1	0	-3	4	16186*
SMILES	BoNT-F LC inh	BoNT A protease	SARS 3CLpro inh	Anthrax LF prot	CCHFV vOTU inh	Bead autofluor
O=C(NCc1ccc(Cl)cc1)c1cccc(NC2=NC3CS(=O)(=O)CC3S2)c1 (stereo not given)	-6	0	-7	-1	1	5179
CCCCn1c(-c2ccco2)n[nH]c1=S	5	0	-4	1	6	2010
Cc1cc(C)cc(-n2cc(C(=O)O)c(=O)cc2C)c1	-3	-1	-1	-2	-9	2071
O=C(Nc1cccc(C(F)(F)F)c1)OC1CC2CC1[C@H]1CCCCN1[C@H]2Cc1ccccc1 (stereo not given in full)	/	/	/	/	11	/
Cc1ccc(/C=C2\SC(=S)N(CC3CCCO3)C2=O)o1 (stereo not given)	?	?	-6	0	12	3638
COc1nn(C(C)C(=O)N2N=C(C(F)F)CC2(O)C(F)F)cc1[N+](=O)[O-] (stereo not given)	-1	-1	1	3	1	20181*
CC1CN(C(=O)c2cc3cc(Br)ccc3[nH]2)CC(C)O1 (stereo not given)	-35	-2	-4	1	0	3166
Cc1cc(Cl)ccc1OC(C)c1nnc(N)s1 (stereo not given)	-1	-1	4	-2	11	16493*
CCOC(=O)c1cc(=O)n(Cc2ccccc2C)c2ccccc12	0	0	-3	-1	12	20854*
Cc1ccc(C2c3c(n[nH]c3C(C)C)C(=O)N2c2ccccc2)cc1 (stereo not given)	/	/	/	/	14	/
Cn1c(SCC(=O)Nc2ccccc2F)nnc1-c1ccc(S(=O)(=O)N2CCOCC2)cc1	5	5	1	0	-2	14730
CSc1cnn(-c2ccccc2)c(=O)c1SC	-1	-1	1	-9	0	16177*
O=C(/C=C/c1ccco1)NCC1(c2ccccc2)CCCC1	4	0	4	0	22	2153
CCCC(=O)Nc1nn(CCC)c2nc3ccccc3cc12	-4	-1	0	-3	0	21458*
CCOc1cc(-c2nc(-c3ccc(C)nc3OCC)no2)cc(OCC)c1OCC	-1	?	-4	-6	-14	23089*
COc1ccc(Nc2cc(C)nc3ccc(OC)cc23)cc1	/	/	6	/	-6	/
Cc1ccc(C(=O)N2CCC(n3nccc3NC(=O)C3CCOC3)CC2)cc1 (stereo not given)	8	-1	2	0	-11	6435
Cc1ccc(-c2nnc(COC(=O)c3cc(=O)[nH]c4ccccc34)o2)cc1	1	1	-4	0	4	5883
O=C(c1ccccc1)N1CCN(CCc2ccccc2)CC1	-11	0	-1	-4	5	3007
CC(C)(C)S(=O)(=O)c1cnc2c(-c3ccc(F)cc3)cnn2c1N	-1	?	-1	1	8	21191*
Cc1ccc(-c2nc(C#N)c(NCCN3CCCCC3)o2)cc1	-11	?	0	-3	-35	22423*
COc1ccc(C(C(=O)NC2CCCCC2)N(C(=O)c2sc(C)nc2C)c2ccccc2)cc1 (stereo not given)	-1	0	-4	-2	1	2785
Cn1c(=O)c(-c2ccccc2N)nc2ccccc21	11	6	-3	0	-4	20647*
COc1ccc(S(=O)(=O)Nc2cccc(NC(C)=O)c2)cc1	-9	-7	0	-4	-5	17504*
CCOc1ccc(S(=O)(=O)N(C)CC(=O)NCc2ccc3c(c2)OCO3)cc1	-2	0	1	1	-12	5263
O=[N+]([O-])c1ccc(N2CCCCC2)c(Cl)c1N1CCCCC1	-1	1	1	2	-3	19380*
CC(C)C[C@@H]1COc2cc(Br)ccc2S(=O)(=O)N1Cc1cn(CCC2OCCO2)nn1	/	/	/	/	-5	/
CC1=C(C(=O)Nc2ccc(C(=O)NCCCN3CCCCC3)cc2)SCCO1	-7	-3	-5	-3	13	6696
COCCN1CCn2c(nc3cc(NC(=O)Cn4nc(C)c5ccccc5c4=O)ccc32)C1	?	1	0	-5	-12	4333
CS(=O)(=O)c1ccc2nc(NC(=O)CCN3C(=O)c4ccccc4C3=O)sc2c1	7	1	3	-5	13	4895
